# Experimental data from PubChem BioAssay.
# For some assays here: Results with a measured potency or affinity are listed apart. Active and inactive are the calls of the source.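 Rule for the calls, unless noted: active = primary screen activator hit with a dose response curve and TRPC4 channel activation at any tested dose; inactive = no activation, no dose response, or not a primary hit.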
# Columns and labels:
# [1] = tested on: TRPC4 beta (transient receptor potential cation channel C4), mouse; experiment: activators of mouse TRPC4 channel, confirmation, cell-based, Fluo4 calcium, HEK293 TRPC4beta/mu-opioid, duplicates, 10 µM (AID 2426;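 active = fluorescence ratio normalized to control raised more than 50% in primary screen plus both repeat runs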); details: Fluo4 calcium fluorescence, at 10 µM; hits give high values
# [2] = tested on: transient receptor potential cation channel C4 beta (TRPC4), mouse; experiment: activators of mouse TRPC4 channel, confirmation, cell-based, second round, Fluo4, HEK293 TRPC4beta/mu-opioid, 1 µM (AID 2461;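 active = primary screen active and over 50% activation in each of two duplicate runs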); details: Fluo4 calcium fluorescence, at 1 µM; hits give high values
# [3] = tested on: TRPC4 (transient receptor potential cation channel C4 beta), mouse; experiment: positive allosteric modulators of mouse TRPC4, confirmation, cell-based, second round, Fluo-4, HEK293 TRPC4beta/mu-opioid, 1 µM (AID 2554;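 active = primary screen hit whose fluorescence ratio, in both repeats, exceeds the weak agonist control mean by 3 SD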); details: DAMGO EC20, Fluo-4 calcium flux, at 1 µM; hits give high values
# [4] = tested on: TRPC4 beta (transient receptor potential cation channel C4), mouse; experiment: positive allosteric modulators of mouse TRPC4, confirmation, cell-based, Fluo-4, HEK293 TRPC4beta/mu-opioid (AID 2555;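 active = primary screen hit whose calcium fluorescence ratio, in both repeats, exceeds the weak agonist control mean by 3 SD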); details: DAMGO EC20, Fluo-4 calcium flux, at 10 µM; hits give high values
# [5] = biological target: Short transient receptor potential channel 4 (Mus musculus) (UniProt Q9QUQ5); experiment: inhibitors of mouse TRPC4 channel, confirmation, cell-based, Fluo4, HEK293 TRPC4beta/mu-opioid (AID 2636;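 active = calcium signal cut by more than 3 SD below the full-agonist control yet still positive, in both repeats and the earlier primary screen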); details: DAMGO, Fluo4 calcium flux, at 10 µM; hits give high values
# Chain of Short transient receptor potential channel 4 (Mus musculus) (Q9QUQ5 whole entry, looked up): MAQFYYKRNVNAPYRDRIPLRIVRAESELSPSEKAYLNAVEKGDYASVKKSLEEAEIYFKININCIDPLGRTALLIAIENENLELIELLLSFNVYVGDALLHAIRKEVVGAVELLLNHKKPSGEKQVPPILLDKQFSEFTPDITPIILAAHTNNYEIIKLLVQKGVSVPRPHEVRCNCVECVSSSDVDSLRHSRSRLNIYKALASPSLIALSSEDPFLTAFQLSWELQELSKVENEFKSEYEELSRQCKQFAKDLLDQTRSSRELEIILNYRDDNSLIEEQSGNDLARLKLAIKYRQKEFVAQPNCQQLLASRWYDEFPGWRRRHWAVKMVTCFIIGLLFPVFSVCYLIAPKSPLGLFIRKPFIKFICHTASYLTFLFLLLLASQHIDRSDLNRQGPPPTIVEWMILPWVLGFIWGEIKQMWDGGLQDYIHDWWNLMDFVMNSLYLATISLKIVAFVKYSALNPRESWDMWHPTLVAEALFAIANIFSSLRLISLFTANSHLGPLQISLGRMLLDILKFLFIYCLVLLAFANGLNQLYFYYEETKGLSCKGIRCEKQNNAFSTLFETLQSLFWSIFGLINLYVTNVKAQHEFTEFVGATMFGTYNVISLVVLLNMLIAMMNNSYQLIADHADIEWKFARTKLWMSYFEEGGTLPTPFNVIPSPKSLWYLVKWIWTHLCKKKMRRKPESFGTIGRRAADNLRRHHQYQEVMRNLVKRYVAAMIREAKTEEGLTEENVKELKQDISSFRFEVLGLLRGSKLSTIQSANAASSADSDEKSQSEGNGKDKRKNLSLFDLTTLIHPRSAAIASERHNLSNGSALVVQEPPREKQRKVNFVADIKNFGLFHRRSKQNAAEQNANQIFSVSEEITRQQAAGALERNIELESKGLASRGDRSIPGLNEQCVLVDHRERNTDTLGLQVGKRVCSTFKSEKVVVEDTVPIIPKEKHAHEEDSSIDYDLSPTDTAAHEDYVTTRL
# [6] = biological target: Short transient receptor potential channel 4 (Mus musculus) (UniProt Q9QUQ5); experiment: inhibitors of mouse TRPC4 channel, confirmation, cell-based, second round, Fluo4, HEK293 TRPC4beta/mu-opioid, 1 µM (AID 2637;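 active = calcium signal ratio cut to more than 3 SD under the fully stimulated control mean yet still positive, in both repeats and the primary screen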;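 for inhibition: percent of integrated ratio relative to wells lacking test compound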); details: Fluo4 calcium flux, DAMGO, at 1 µM; hits give high values
# [7] = biological target: Short transient receptor potential channel 4 (Mus musculus) (UniProt Q9QUQ5); experiment: mouse TRPC4 channel activators, dose response, cell-based, HEK293 TRPC4/mu-opioid, Fluo-4 calcium (AID 434937)
# [8] = biological target: Short transient receptor potential channel 4 (Mus musculus) (UniProt Q9QUQ5); experiment: TRPC4 positive allosteric modulators, dose response, cell-based, HEK293 TRPC4/mu-opioid, Fluo-4 calcium, EC20 DAMGO (AID 434941;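 active = earlier screen potentiator hit that boosts the TRPC4 ion channel at some dose, with a dose response; inactive = no potentiation, no dose response, or not a prior hit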;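 note: calcium entry triggered by an EC20 dose of DAMGO at the co-expressed mu-opioid receptor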)
# [9] = biological target: Short transient receptor potential channel 6 (Mus musculus) (UniProt Q61143); experiment: inhibition of mouse TRPC6 channel, confirmation, selectivity assay for TRPC4 inhibitor project, cell-based, HEK293, membrane potential dye, duplicate (AID 434948;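 active = active in primary screen and both duplicates, each dropping signal beyond three positive-control SD with fluorescence still positive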); details: HEK293 TRPC6, membrane potential dye fluorescence, at 10 µM, stimulated with maximal-effect acetylcholine; hits give high values
# Chain of Short transient receptor potential channel 6 (Mus musculus) (Q61143 whole entry, looked up): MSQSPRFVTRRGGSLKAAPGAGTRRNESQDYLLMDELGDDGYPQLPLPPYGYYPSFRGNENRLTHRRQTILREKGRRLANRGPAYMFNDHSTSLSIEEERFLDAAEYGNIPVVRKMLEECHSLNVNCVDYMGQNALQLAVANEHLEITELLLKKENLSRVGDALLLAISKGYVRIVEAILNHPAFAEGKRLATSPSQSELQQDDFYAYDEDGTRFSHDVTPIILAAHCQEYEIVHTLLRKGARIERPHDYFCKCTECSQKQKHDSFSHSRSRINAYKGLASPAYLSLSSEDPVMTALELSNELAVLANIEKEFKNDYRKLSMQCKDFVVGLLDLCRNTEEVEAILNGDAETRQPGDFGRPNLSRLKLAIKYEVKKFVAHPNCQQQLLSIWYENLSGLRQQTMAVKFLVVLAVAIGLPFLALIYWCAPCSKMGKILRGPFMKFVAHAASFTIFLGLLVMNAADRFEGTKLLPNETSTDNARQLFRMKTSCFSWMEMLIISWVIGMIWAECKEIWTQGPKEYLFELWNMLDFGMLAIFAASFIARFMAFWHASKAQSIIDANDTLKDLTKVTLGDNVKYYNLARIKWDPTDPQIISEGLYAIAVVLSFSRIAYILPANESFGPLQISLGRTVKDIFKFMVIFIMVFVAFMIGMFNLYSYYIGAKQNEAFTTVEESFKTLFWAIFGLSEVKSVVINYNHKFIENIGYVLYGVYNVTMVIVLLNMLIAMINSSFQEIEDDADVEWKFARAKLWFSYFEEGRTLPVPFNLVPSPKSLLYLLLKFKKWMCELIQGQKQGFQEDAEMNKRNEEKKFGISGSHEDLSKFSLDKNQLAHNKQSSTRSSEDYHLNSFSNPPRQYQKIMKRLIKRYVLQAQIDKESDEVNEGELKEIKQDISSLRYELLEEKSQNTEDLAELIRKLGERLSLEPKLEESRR
# [10] = biological target: Short transient receptor potential channel 6 (Mus musculus) (UniProt Q61143); experiment: activation of mouse TRPC6 channel, confirmation, selectivity assay for TRPC4 activator project, cell-based, HEK293, membrane potential dye, duplicate (AID 434950;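 active = membrane potential signal rise above negative control mean plus 3 SD in both duplicates, also active in the earlier TRPC4 screen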); details: HEK293 TRPC6, membrane potential fluorescence, at 10 µM; hits give high values
# [11] = biological target: Short transient receptor potential channel 6 (Mus musculus) (UniProt Q61143); experiment: TRPC6 potentiation by TRPC4 potentiator hits, confirmation, selectivity assay for TRPC4 potentiator project, HEK293 cells, membrane potential dye, duplicate (AID 434952;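 active = compound raising the membrane signal above positive-control mean plus 3 SD in both repeats, and a primary screen hit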); details: HEK293 TRPC6, membrane potential dye fluorescence, at 10 µM, maximal acetylcholine added after compound; hits give high values
# [12] = biological target: Short transient receptor potential channel 4 (Mus musculus) (UniProt Q9QUQ5); experiment: calcium flux activators in TRPC4/5HT1a cells, counter-screen for TRPC4 activator project, cell-based, second counter screen, HEK293 TRPC4/5HT1a, Fluo-4 (AID 434977;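 active = calcium signal rise above buffer-control mean plus 5 SD in both duplicates, and also a hit in the primary screen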); details: Fluo-4 calcium flux, at 10 µM; hits give high values
# [13] = calcium flux inhibitors in TRPC4/5HT1a cells, confirmation, counter-screen for TRPC4 inhibitor project, cell-based, second counter screen, HEK293 TRPC4/5HT1a, Fluo-4 (AID 434978;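 active = primary screen active whose calcium signal fell more than 3 SD beyond the full-serotonin control mean in both duplicate plates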;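 for outcome: serotonin given first at submaximal then at maximal dose after compound preincubation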); details: Fluo-4 calcium flux, at 10 µM, serotonin added to trigger calcium flux; hits give high values
# [14] = tested on: TRPC4 (mouse), co-expressed with 5HT1a in HEK293; experiment: calcium flux potentiators in TRPC4/5HT1a cells, confirmation, counter-screen for TRPC4 potentiator project, cell-based, second counter screen, HEK293 TRPC4/5HT1a, Fluo-4 (AID 434979;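 active = signal rise over 3 SD above mean of control wells given weak agonist, in both repeats and first screen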); details: Fluo-4 calcium flux, at 10 µM, serotonin added at its EC20 dose; hits give high values
# [15] = calcium flux activation in mu-opioid HEK293 cells, confirmation, counter-screen for TRPC4 activator project, cell-based, HEK293 mu-opioid receptor line (AID 449723;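 active = hit in primary screen, with calcium signal over 5 SD above buffer well mean in both duplicates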;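 note: counter screen cells carry the mu-opioid receptor alone and lack TRPC4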); details: Fluo-4 calcium fluorescence, at 10 µM; hits give high values
# [16] = calcium flux enhancement in mu-opioid HEK293 cells, confirmation, counter-screen for TRPC4 allosteric potentiator project, cell-based, HEK293 mu-opioid receptor line (AID 449724;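 active = calcium signal rise more than 3 SD above the low-dose agonist control mean, in both duplicate plates and the primary screen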); details: Fluo-4 calcium flux, at 10 µM, compound added before EC20 DAMGO stimulus; hits give high values
SMILES,outcome [1],outcome [2],outcome [3],outcome [4],inhibition [5],inhibition [6],outcome [7],outcome [8],outcome [9],outcome [10],outcome [11],outcome [12],outcome [13],outcome [14],outcome [15],outcome [16],inhibition [13],outcome [6],inhibition [9]
Cc1ccc(S(=O)(=O)Nc2cccc(C(=O)NCC(c3ccco3)N3CCCCC3)c2)cc1F (stereo not drawn),inactive,inactive,inactive,inactive,100% (active),39% (active),inactive,inactive,inactive,inactive,inactive,inactive,inactive,inactive,inactive,inactive,,,
CN1CCN(c2ccc(NC(=O)c3ccc(Br)o3)cc2)CC1,inactive,inactive,inactive,inactive,91% (active),46% (active),inactive,inactive,inactive,inactive,inactive,inactive,inactive,inactive,inactive,inactive,,,
N=c1n(CCO)c2ccccc2n1Cc1ccc(Cl)cc1,inactive,inactive,inactive,inactive,96% (active),75% (active),inactive,inactive,inactive,inactive,inactive,inactive,,inactive,inactive,inactive,11.9% (active),,
CC12CC3(C)CC(C)(C1)CC(NC(=O)N1CCCC1)(C2)C3,inactive,inactive,inactive,inactive,76% (active),,inactive,inactive,inactive,inactive,inactive,inactive,inactive,inactive,inactive,inactive,,inactive,
CC(C)(C)Cc1nc2ccccc2n1CCc1ccccc1,inactive,inactive,inactive,inactive,82% (active),64% (active),inactive,inactive,inactive,inactive,inactive,inactive,,inactive,inactive,inactive,17.2% (active),,
Cn1cc(-c2nc3ccccc3[nH]2)c2ccccc21,inactive,inactive,inactive,inactive,99% (active),49% (active),inactive,inactive,,inactive,inactive,inactive,,inactive,inactive,inactive,41.1% (active),,5.5% (active)
Cc1nc(Cl)c(Cl)n1CCOc1ccccc1,inactive,inactive,inactive,inactive,94% (active),46% (active),inactive,inactive,inactive,inactive,inactive,inactive,,inactive,inactive,inactive,18.9% (active),,
COc1cc2ccccc2c2c1CCCC2=O,inactive,inactive,inactive,inactive,85% (active),,inactive,inactive,inactive,inactive,inactive,inactive,,inactive,inactive,inactive,26.2% (active),inactive,
